Compound activity deposited in PubChem BioAssay by several laboratories.
SENP7 inh – SENP7 protease inhibitors, primary screen, biochemical, luminescence, uHTS | recombinant SENP7, Z-RLRGG-aminoluciferin luminescence, 40 min | inhibition, % at 5 µM | actives 1.5% (n = 330,000);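 active means inhibition above about 50% at the single test dose, limit read from the data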
Target sequence (Q9BQF6 706-1050 limits assumed): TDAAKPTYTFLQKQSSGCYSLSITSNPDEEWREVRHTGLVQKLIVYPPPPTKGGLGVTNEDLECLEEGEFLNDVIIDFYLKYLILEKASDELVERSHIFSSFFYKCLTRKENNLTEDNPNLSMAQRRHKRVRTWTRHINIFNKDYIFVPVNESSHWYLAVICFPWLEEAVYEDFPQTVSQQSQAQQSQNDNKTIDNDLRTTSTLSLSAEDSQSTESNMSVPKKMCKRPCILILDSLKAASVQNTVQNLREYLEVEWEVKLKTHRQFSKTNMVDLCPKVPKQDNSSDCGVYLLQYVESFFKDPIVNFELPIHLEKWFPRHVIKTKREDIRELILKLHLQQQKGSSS
LGR2 antag – inhibitors of bursicon-induced LGR2 CRE-luciferase signal, primary screen, cell-based, HEK293, CRE-luciferase reporter, bursicon stimulation | inhibition, % at 9.99 µM | Drosophila bursicon receptor LGR2 (rickets) | bursicon-stimulated, 4 h | actives 0.35% (n = 380,000) | AID 720647, 2013;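 active means drop in luminescence signal, shown as inhibition above about 50% in the replicate tests, limit read from the data, passing the limit was not always enough; inconclusive means probably only some replicates passing the limit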;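 further: agonist challenge used bursicon conditioned medium at about half maximal strength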
SENP8 block-1 – human SENP8 protease inhibitors, primary screen, biochemical, fluorescence, Nedd8 protein substrate, uHTS; recombinant SENP8; inhibition, % at 20 µM; actives 0.64% (n = 360,000); in the data active means inhibition mostly above about 40%, no sharp cut-off; inactive means mostly below about 27%
SENP6 inh – SENP6 protease inhibitors, primary screen, biochemical, luminescence, uHTS; Recombinant SENP6 catalytic domain, aminoluciferin luminescence; inhibition, % at 10 µM; actives 1.8% (n = 330,000); AID 2599, 2010;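 active means inhibition above about 50% at the single tested dose, limit read from the data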
SENP8 block-2 – SENP8 protease inhibitors, primary screen, biochemical, luminescence. AID 2540, 2010. inhibition, % at 10 µM. purified SENP8, Z-RLRGG-aminoluciferin cleavage. actives 1.2% (n = 330,000); in the data active means inhibition above about 50%
HSP90 inh – HSP90 inhibitors, primary screen, cell lysate, luminescence; Heat shock protein HSP 90 (rabbit reticulocyte lysate; luciferase refolding); Rabbit reticulocyte lysate, luciferase refolding luminescence, 3 h; inhibition, % at 5.6 µM; actives 0.91% (n = 290,000); AID 1789, 2009;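 active means inhibition above the screen-wide mean plus 3 SD, computed separately per campaign, cut at about 16% in these data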;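 further: inhibitors lower the luminescence because luciferase stays unfolded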
SENP8 conf – SENP8 protease inhibitors, retest, confirmation, biochemical, luminescence, single concentration; shares compounds with SENP7 inh; actives 40% (n = 6,200); Recombinant SENP8, Z-RLRGG-aminoluciferin luminescence, 60 min; inhibition, % at 12.5 µM; AID 488912, 2010;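 active means mean inhibition across replicates above about 50%, limit read from the data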
SENP6 conf – SENP6 protease inhibitors, confirmation, biochemical, luminescence, single concentration. shares compounds with SENP7 inh. inhibition, % at 12.5 µM. actives 58% (n = 6,200). recombinant SENP6, Z-RLRGG-aminoluciferin luminescence. AID 488915, 2010
SENP7 confirm – SENP7 protease inhibitors, retest, confirmation, biochemical, luminescence, single concentration; AID 488917, 2010; shares compounds with SENP7 inh; inhibition, % at 12.5 µM; recombinant SENP7, Z-RLRGG-aminoluciferin luminescence, 40 min; actives 69% (n = 6,200)
Casp3 SENP sel – caspase-3 protease inhibitors, confirmation, selectivity assay for SENP inhibitor project, biochemical, single concentration; purified caspase-3, Z-DEVD-aminoluciferin luminescence, 60 min; shares compounds with SENP7 inh; actives 60% (n = 6,200); inhibition, % at 12.5 µM;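 active means mean inhibition above about 50%, limit read from the data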
SENP luc ctr – interferes with luciferase luminescence in SENP counter-screen. Pre-incubated SENP8/Z-RLRGG-aminoluciferin, luciferase luminescence interference. inhibition, % at 12.5 µM. AID 488919. actives 39% (n = 6,200). shares compounds with SENP7 inh;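 active means mean inhibition above about 50% when retested at one dose, limit read from the data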
Large screens that a line does not name were inactive (follow-up assays come after a bar, where shown). In the library only some 2.3% were active in any assay of this set; here they are far more common.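 How the source made its calls, unless noted: active means mean inhibition above about 50% in the one-dose retest (limit read from the data); inactive means the rest.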

Clc1ccc(-c2cn3nc4c(nc3n2)CCCC4)cc1	SENP6 inh 55 (no result: LGR2 antag) | SENP8 conf inactive | SENP6 conf 62 | SENP7 confirm 62 | Casp3 SENP sel 60 | SENP luc ctr inactive
COc1ccc2c3c([nH]c2c1)[C@H](CO)N(S(=O)(=O)c1cn(C)cn1)CC31CCN(CC2CCCC2)CC1	none (no result: SENP7 inh, SENP8 block-1, SENP6 inh, SENP8 block-2, HSP90 inh)
CCCNC(=O)N(C)C[C@H]1Oc2ncc(-c3ccncc3)cc2C(=O)N([C@@H](C)CO)C[C@H]1C	none (no result: SENP7 inh, SENP8 block-1, SENP6 inh, SENP8 block-2, HSP90 inh)
CN(C)C(=O)c1cccc(-c2ccccc2[C@H]2[C@@H](C#N)N(C(=O)C3CCCC3)[C@@H]2CO)c1	none (no result: SENP7 inh, SENP8 block-1, SENP6 inh, SENP8 block-2, HSP90 inh)
N/C(=N\OC(=O)c1ccco1)c1ccccc1	SENP7 inh 81, SENP6 inh 88, SENP8 block-2 82 (no result: LGR2 antag) | SENP8 conf 74 | SENP6 conf 75 | SENP7 confirm 95 | Casp3 SENP sel 90 | SENP luc ctr 76
COc1ncccc1-c1nnn(-c2ccc(F)cc2)n1	SENP7 inh 69.7, SENP6 inh 72.8, SENP8 block-2 67.0 | SENP8 conf 70.7 | SENP6 conf 75.0 | SENP7 confirm 93.0 | Casp3 SENP sel 80.9 | SENP luc ctr 68.9
COc1ccccc1C(=O)NCCn1cc(SCC(=O)NCC2CCCO2)c2ccccc21 (stereo not drawn)	none
CCCNC(=O)CSCc1nc(-c2ccc(SC)cc2)oc1C	none
Cc1ccc(C(=O)c2ccc([N+](=O)[O-])cc2)cc1	none
COc1ccc(OCc2ccc(C(=O)O)cc2)cc1	SENP7 inh 68, SENP6 inh 84, SENP8 block-2 51 (no result: LGR2 antag) | SENP8 conf 81 | SENP6 conf 76 | SENP7 confirm 94 | Casp3 SENP sel 62 | SENP luc ctr 78
O=C(N/N=C/c1ccccc1Cl)c1ccc(F)cc1	SENP6 inh 69 | SENP8 conf inactive | SENP6 conf inactive | SENP7 confirm inactive | Casp3 SENP sel inactive | SENP luc ctr inactive
C[C@H](CO)N1C[C@H](C)[C@@H](CN(C)C)Oc2c(NS(C)(=O)=O)cccc2C1=O	none (no result: SENP7 inh, SENP8 block-1, SENP6 inh, SENP8 block-2, HSP90 inh)
O=c1oc(-c2ccc([N+](=O)[O-])cc2)nc2ccccc12	none
C[C@H](CO)N1C[C@H](C)[C@@H](CN(C)C(=O)Nc2cccc3ccccc23)OCCCC[C@H](C)Oc2ccc(NC(=O)Nc3ccc(F)cc3)cc2C1=O	none (no result: SENP7 inh, SENP8 block-1, SENP6 inh, SENP8 block-2, HSP90 inh)
C[C@@H]1CCCCO[C@@H](CN(C)Cc2ccc(C(=O)O)cc2)[C@H](C)CN([C@@H](C)CO)C(=O)c2cc(NS(=O)(=O)c3ccc(F)cc3)ccc2O1	none (no result: SENP7 inh, SENP8 block-1, SENP6 inh, SENP8 block-2, HSP90 inh)
O=C(C[C@@H]1CC[C@H](NC(=O)Nc2cc(F)ccc2F)[C@@H](CO)O1)NCc1ccc2c(c1)OCO2	none (no result: SENP7 inh, SENP8 block-1, SENP6 inh, SENP8 block-2, HSP90 inh)
Cc1ccc(/C=N/Nc2nnc(Cl)c3ccccc23)cc1	SENP7 inh 95, SENP6 inh 93, SENP8 block-2 86 | SENP8 conf inactive | SENP6 conf inactive | SENP7 confirm inactive | Casp3 SENP sel inactive | SENP luc ctr inactive
COc1ccc(-c2cc(-c3ccccc3O)[nH]n2)cc1	SENP7 inh 94.0, SENP6 inh 97.5, SENP8 block-2 92.3 (no result: LGR2 antag) | SENP8 conf 96.0 | SENP6 conf 96.6 | SENP7 confirm 102.1 | Casp3 SENP sel 77.9 | SENP luc ctr 94.5
